The values that follow come from the antibiotic and cytotoxicity screens of Wong et al. (2023).

SMILES strings stand for the structures. Hit rate of the full screen: of about 39,000 compounds, about 3,300 (8.5%) were called active. Many of the other results were omitted from the sample, so actives are more common in it than they were.

In the test the test system is HepG2. The experiment in a line: cytotoxicity call (relative viability < 0.9). Conditions: 10 µM.
On to `Cc1ccccc1S(=O)(=O)N(C)C[C@@H]1Oc2ccc(NC(=O)Nc3cccc(C(F)(F)F)c3)cc2CC(=O)N([C@@H](C)CO)C[C@@H]1C`, for which the cytotoxicity call was “inactive”.

With `C[C@H](CO)N1C[C@H](C)[C@@H](CN(C)S(=O)(=O)c2cccs2)Oc2ccc(NC(=O)C3CC3)cc2CC1=O`, the cytotoxicity call was “inactive”.

For `O=C(NO)c1ccc(C(=O)N/N=C/c2ccc(B(O)O)cc2)cc1`, the cytotoxicity call is “inactive”. Under `C[C@H](CO)N1C[C@H](C)[C@H](CN(C)Cc2ccc(Cl)c(Cl)c2)Oc2ccc(NC(=O)Nc3ccc(C(F)(F)F)cc3)cc2C1=O` stands “active”.

As to `Cc1noc(C)c1NC(=O)N(C)C[C@H]1Oc2ccc(NS(C)(=O)=O)cc2CC(=O)N([C@@H](C)CO)C[C@H]1C`, the cytotoxicity call is “inactive”. As for `C[C@H]1CCCCO[C@H](CN(C)CC2CCCCC2)[C@@H](C)CN([C@@H](C)CO)C(=O)c2cc(NC(=O)Nc3ccc(F)cc3)ccc2O1`, the entry is “active”. As for `C[C@H](CO)N1C[C@H](C)[C@@H](CN(C)S(=O)(=O)c2cn(C)cn2)Oc2ncc(C#CCN(C)C)cc2C1=O`, the entry is “inactive”; as for `COc1ccc(NC(=O)N(C)C[C@@H]2Oc3c(NC(=O)C4CCOCC4)cccc3C(=O)N([C@H](C)CO)C[C@@H]2C)cc1`, “inactive”. `C[C@@H]1CN([C@@H](C)CO)C(=O)c2cc(NC(=O)CCCCCC(=O)Nc3ccccc3N)ccc2O[C@H]1CN(C)Cc1ccc(C(F)(F)F)cc1`: the cytotoxicity call is “inactive”. Under `COc1cccc(S(=O)(=O)Nc2ccc3c(c2)[C@H]2C[C@@H](CC(=O)NCc4ccccc4F)O[C@H](CO)[C@H]2O3)c1` stands “inactive”. Under `Cc1cc(=O)n2nc(S(C)(=O)=O)nc2[nH]1` stands “inactive”. Turning to `C[C@@H]1CN([C@H](C)CO)C(=O)c2cc(NS(=O)(=O)c3ccc(Cl)cc3)ccc2O[C@@H](C)CCCCO[C@H]1CN(C)Cc1ccc(C(F)(F)F)cc1`, the cytotoxicity call is “active”. Under `COc1ccc([Si](C)(C)[C@H]2[C@H](CC(=O)N(CCO)Cc3ccccc3)O[C@@]3(C(=O)N(Cc4ccc(N5CCOC5=O)cc4)c4ccccc43)[C@@H]2C)cc1` stands “inactive”.

With `C[C@H](CO)N1C[C@H](C)[C@@H](CN(C)C(=O)Nc2ccc(C(F)(F)F)cc2)Oc2c(NC(=O)Nc3ccccc3)cccc2C1=O`, the cytotoxicity call was “inactive”.

On to `COC(=O)C[C@@H]1CC[C@@H]2[C@H](COC[C@@H](O)CN2S(=O)(=O)c2cn(C)cn2)O1`, for which the cytotoxicity call was “inactive”.

For `COc1ccc(S(=O)(=O)N(C)C[C@@H]2Oc3ccc(NS(=O)(=O)c4ccc(F)cc4)cc3C(=O)N([C@@H](C)CO)C[C@H]2C)cc1`, the cytotoxicity call is “inactive”. Under `O=C(C[C@@H]1C=C[C@@H](NC(=O)c2cccnc2)[C@@H](CO)O1)NCCN1CCCCC1` stands “inactive”. Take `COc1ccc(S(=O)(=O)N(C)C[C@H]2OCCCC[C@@H](C)Oc3ccc(NC(=O)Nc4ccc(C(F)(F)F)cc4)cc3C(=O)N([C@H](C)CO)C[C@H]2C)cc1`: the cytotoxicity call was “active”. As for `C[C@@H]1CN([C@H](C)CO)C(=O)c2cc(NC(=O)Cc3ccccc3)ccc2O[C@@H](C)CCCCO[C@@H]1CN(C)S(=O)(=O)c1ccc(Cl)cc1`, the entry is “inactive”. As for `COc1ccc(S(=O)(=O)N(C)C[C@H]2OCCCC[C@H](C)Oc3ccc(NC(=O)C4CCCCC4)cc3C(=O)N([C@@H](C)CO)C[C@@H]2C)cc1`, the entry is “inactive”. In the case of `C[C@@H]1CN([C@@H](C)CO)C(=O)c2cc(N(C)C)ccc2O[C@H]1CN(C)S(=O)(=O)c1ccc(Cl)cc1`, the cytotoxicity call was “inactive”.

As to `C[C@@H]1CN([C@H](C)CO)C(=O)Cc2cc(NC(=O)Nc3ccc4c(c3)OCO4)ccc2O[C@@H]1CN(C)C(=O)Nc1ccc(C(F)(F)F)cc1`, the cytotoxicity call is “active”. As for `C[C@@H]1CN([C@@H](C)CO)C(=O)c2cc(NC(=O)Nc3cccc4ccccc34)ccc2O[C@@H](C)CCCCO[C@@H]1CN(C)S(=O)(=O)c1cccs1`, the entry is “inactive”; as for `CO[C@H]1O[C@H](COC(=O)NCCCCCC(=O)NO)[C@H](OC(=O)Nc2ccccc2)[C@H](OC(=O)Nc2ccccc2)[C@H]1OC(=O)Nc1ccccc1`, “inactive”. For `C[C@H](CO)N1C[C@H](C)[C@@H](CN(C)C(=O)NC2CCCCC2)Oc2c(NC(=O)Nc3ccc(C(F)(F)F)cc3)cccc2C1=O`, the cytotoxicity call was “active”.

With `COc1ccc(NC(=O)Nc2ccc3c(c2)C(=O)N([C@@H](C)CO)C[C@H](C)[C@H](CN(C)S(=O)(=O)c2cccs2)OCCCC[C@@H](C)O3)cc1`, the cytotoxicity call is “inactive”. Take `CO[C@H]1CN(C)C(=O)c2cc(NS(=O)(=O)CC(F)(F)F)ccc2OC[C@H](C)N(Cc2ccccn2)C[C@@H]1C`: the cytotoxicity call is “inactive”.

As for `Cc1cccc(N[C@H]2CS(=O)(=O)C[C@@H]2O)c1`, the cytotoxicity call is “inactive”. As for `COC(=O)c1cccc(C(=O)OC)n1`, the entry is “inactive”. As to `COc1cc2c(cc1OC)CN(C[C@H]1C[C@H](c3ccccc3)O[C@H](c3ccc(NC(=O)CCCCCCC(=O)NO)cc3)O1)CC2`, the cytotoxicity call was “active”.

For `COc1ccc([C@@H]([C@H](Cc2ccccc2)OC(C)=O)N2C[C@@H](OC(C)=O)[C@@H]3C(=NO[C@H]3c3ccccc3)[C@@H]2Cc2ccccc2)cc1`, the cytotoxicity call is “inactive”. As for `C[C@H]1[C@H]([Si](C)(C)F)[C@@H](CCO)O[C@]12C(=O)N(Cc1cccc(N(C=O)c3ccccc3)c1)c1ccccc12`, the entry is “inactive”; as for `C[C@@H]1CCCCO[C@H](CN(C)C(=O)C2CCCCC2)[C@H](C)CN([C@@H](C)CO)C(=O)c2cc(NS(=O)(=O)c3cccs3)ccc2O1`, “inactive”. Under `COc1ccc(S(=O)(=O)N(C)C[C@H]2OCCCC[C@@H](C)Oc3ccc(NS(=O)(=O)c4cn(C)cn4)cc3C(=O)N([C@@H](C)CO)C[C@@H]2C)cc1` stands “inactive”. On to `C[C@@H]1CN([C@@H](C)CO)S(=O)(=O)c2ccc(C#CC3CCCCC3)cc2O[C@@H]1CN(C)C(=O)Cc1ccncc1`, for which the cytotoxicity call was “inactive”. Under `C[C@H](CO)N1C[C@H](C)[C@@H](CN(C)Cc2ccc(C(=O)Nc3ccccc3N)cc2)OCCCC[C@H](C)Oc2ccc(N(C)C)cc2C1=O` stands “inactive”; under `CC(C)CC#Cc1cnc2c(c1)C(=O)N([C@H](C)CO)C[C@@H](C)[C@H](CN(C)S(=O)(=O)c1cccs1)O2`, “inactive”.

Take `COc1cccc(NC(=O)N(C)C[C@H]2Oc3ncc(C#Cc4ccncc4)cc3C(=O)N([C@H](C)CO)C[C@@H]2C)c1`: the cytotoxicity call is “inactive”.
